According to PubChem BioAssay (NCATS):
Inconclusive results are not listed. Where a call stands in place of a potency, no number is given. Activity calls are given as the source filed them. The call rests on the fitted dose curve; in most records, active means well fitted curve in the direction sought with a large enough effect; inconclusive means small, poorly fitted or top-dose-only effect, or another doubt; inactive means no such curve, though single readings can be large; an effect the other way counts as inactive or inconclusive.

What was measured:
[1] = qHTS for Inhibitors of the Aldehyde Dehydrogenase Family (ALDH1A2, ALDH1A3, ALDH2, ALDH3A1) (AID 2061307); conditions: ALDH inhibition qHTS; series mostly up to 50.3 µM; further: nearly all actives have a fitted effect of over 50% in size; on potency: test system not described further here; potency means the concentration at half of the fitted maximal effect
[2] = target: Retinal dehydrogenase 2 (Homo sapiens) (UniProt O94788); assay: qHTS for Inhibitors of the Aldehyde Dehydrogenase Family (ALDH1A2) Confirmation screens (AID 2061314); conditions: ALDH1A2 enzyme inhibition qHTS confirmation; series mostly up to 45.9 µM; further: nearly all actives have a fitted effect of over 65% in size; further: potency means the concentration at half of the fitted maximal effect
[3] = target: Retinaldehyde dehydrogenase 3 (Homo sapiens) (UniProt P47895); assay: qHTS for Inhibitors of the Aldehyde Dehydrogenase Family (ALDH1A3) Primary screen (AID 2061315); conditions: ALDH inhibition qHTS; series mostly up to 56 µM
[4] = target: Aldehyde dehydrogenase 1A1 (Homo sapiens) (UniProt P00352); assay: qHTS for Inhibitors of the Aldehyde Dehydrogenase Family (ALDH1A1) Confirmatory screens (AID 2061316); conditions: ALDH inhibition qHTS; series mostly up to 47.3 µM; further: nearly all actives have a fitted effect of over 65% in size; further: potency means the concentration at half of the fitted maximal effect
[5] = target: Retinaldehyde dehydrogenase 3 (Homo sapiens) (UniProt P47895); assay: qHTS for Inhibitors of the Aldehyde Dehydrogenase Family (ALDH1A3) Confirmatory screens (AID 2061311); conditions: ALDH inhibition qHTS; series mostly up to 46 µM; further: nearly all actives have a fitted effect of over 60% in size; further: potency means the concentration at half of the fitted maximal effect
[6] = target: Aldehyde dehydrogenase, mitochondrial (Homo sapiens) (UniProt P05091); assay: qHTS for Inhibitors of the Aldehyde Dehydrogenase Family (ALDH2) Primary screen (AID 2061308); conditions: ALDH2 enzyme inhibition qHTS, 1536-well; series mostly up to 56 µM; further: nearly all actives have a fitted effect of over 55% in size

## O=C(NCCc1nc2ccccc2n1CCCc1ccccc1)C1CCCCC1
[1]
  Potency: inactive
[2]
  Potency: inactive
[3]
  Potency: inactive

## O=C(Nc1cccc(Cc2ccccc2)c1)c1ccc(-c2cccc([N+](=O)[O-])c2)o1
[1]
  Potency: 25.2 µM (active)
[2]
  Potency: 12.7 µM (active)
[3]
  Potency: inactive

## CCOC(=O)c1ccc(-c2ccc3ncnc(NCc4ccc(C)o4)c3c2)o1
[1]
  Potency: inactive
[2]
  Potency: 12.7 µM (active)
[3]
  Potency: inactive

## Cc1cc(N(C)S(=O)(=O)c2ccc(NC(=O)Cc3ccc(Cl)c(Cl)c3)cc2)no1
[1]
  Potency: 25.2 µM (active)
[2]
  Potency: inactive
[4]
  Potency: 12.7 µM (active)

## Cc1nnc2ccc(N3CCC(NC(=O)c4cccc(C(F)(F)F)c4)CC3)nn12
[1]
  Potency: inactive
[5]
  Potency: inactive
[4]
  Potency: inactive

## O=C(CSc1nc2ncccc2o1)Nc1ccc(Cl)cc1F
[1]
  Potency: inactive
[5]
  Potency: 10 µM (active)
[4]
  Potency: inactive

## O=C(NCc1ccccc1)c1csc(N2CCN(c3ccc(Cl)cc3)CC2)n1
[1]
  Potency: 2.82 µM (active)
[2]
  Potency: inactive

## COc1ccc(C2=NS(=O)(=O)N(C)C(C(=O)Nc3ccc(OC(F)(F)F)cc3)=C2)cc1
[1]
  Potency: 7.94 µM (active)
[2]
  Potency: inactive

## C[C@@H](O)c1ccc(-c2ccc3ncnc(NCc4cccs4)c3c2)o1
[1]
  Potency: inactive
[3]
  Potency: inactive

## Cc1ccc(C)c(SC2=NS(=O)(=O)c3cc(C(=O)NCc4ccccc4)ccc32)c1
[6]
  Potency: inactive

## O=C(O)c1cccc(-c2noc(-c3ccccc3Cl)n2)c1
[6]
  Potency: inactive

## CC(=O)Nc1sc2c(c1-c1ccc(C#N)cc1)CCNC2
[1]
  Potency: inactive
[3]
  Potency: inactive
[4]
  Potency: inactive

## Oc1c(CNc2ccccc2)cc(COCc2ccccc2)c2cccnc12
[6]
  Potency: inactive

## CC(=O)c1ccc(N2CCN(C(=O)c3ccc4c(c3)CCC(=O)N4)CC2)cc1
[6]
  Potency: inactive

## COc1ccc(C(O[C@@H]2O[C@H](CO)[C@@H](O)[C@H](O)[C@H]2O)C(CO)Oc2ccc(/C=C/CO)cc2OC)cc1O (stereo not given in full)
[6]
  Potency: inactive

## COc1ccc(NC(=O)c2cccnc2)cc1S(=O)(=O)Nc1ccc(Br)cc1
[1]
  Potency: inactive
[3]
  Potency: inactive

## Oc1ccc(CNc2ccccc2C(F)(F)F)c2cccnc12
[6]
  Potency: inactive

## O=C(O)c1ccc(O)c2ncc(NCC3CCCN(CCc4ccccc4)C3)cc12 (stereo not given)
[6]
  Potency: inactive

## CC(C)(C)OC(=O)N1CCN(c2ccc(NCc3ccoc3-c3ccc(C#N)cc3)cc2)CC1
[6]
  Potency: inactive

## CCCn1c(-c2ccc(F)cc2)nc2c(N3CCN(CCn4ccnc4)CC3)nc(C)nc21
[6]
  Potency: inactive

## FC(F)(F)c1ccccc1-c1nc(NCc2ccc(-c3cccc4ccccc34)cc2)c2ccccc2n1
[6]
  Potency: inactive

## Cc1ccnc(NC(=S)N2CCN(c3cccc(C(F)(F)F)n3)CC2)c1
[6]
  Potency: inactive

## O=C(O)c1ccc(Cc2c(-c3cccc(-c4ccccc4)c3)[nH]n(-c3nc(C(=O)O)cs3)c2=O)cc1
[6]
  Potency: inactive

## c1cc2c3c(cccc3c1)NC(c1ccc3c(c1)OCO3)N2
[6]
  Potency: inactive

## COc1cc(OC)c(C(CC(=O)N2CC(C)CC(C)C2)c2ccc3c(c2)OCO3)c(OC)c1 (stereo not given)
[6]
  Potency: inactive

## CC(C)(C)NS(=O)(=O)c1cccc(Nc2nn3c(=O)c4ccccc4nc3s2)c1
[1]
  Potency: 22.5 µM (active)
[3]
  Potency: inactive
[4]
  Potency: 11.3 µM (active)

## FC(F)(F)c1ccccc1-c1nc(NCc2ccc(-c3cccnc3)cc2)c2sccc2n1
[6]
  Potency: inactive

## Cc1ccnc(NC(=S)N2CCCC(Nc3cccc(C(F)(F)F)c3)C2)c1 (stereo not given)
[6]
  Potency: inactive

## O=C1Cc2cc(S(=O)(=O)N3CCN(c4ccc([N+](=O)[O-])cc4)CC3)ccc2N1
[1]
  Potency: inactive
[3]
  Potency: inactive

## COc1ccnc(NC(=S)N2CCN(c3cccc(Cl)c3Cl)CC2)c1
[1]
  Potency: 10 µM (active)
[4]
  Potency: 4 µM (active)

## C=C1/C(=C/C=C2\CCC[C@@]3(C)C2CCC3[C@H](C)/C=C/[C@@H](O)C2CC2)C[C@@H](O)C[C@@H]1O (stereo not given in full)
[6]
  Potency: inactive

## O=C(Nc1ccccc1C(=O)O)c1ccccc1
[6]
  Potency: inactive

## Nc1ccccc1C(=O)NCc1ccco1
[1]
  Potency: inactive
[3]
  Potency: inactive

## CC(O)c1ccc(-c2ccc3ncnc(NCc4nccs4)c3c2)o1 (stereo not given)
[1]
  Potency: inactive
[3]
  Potency: inactive
[4]
  Potency: 10.1 µM (active)

## O=C1c2ccccc2C(=O)N1c1cccc2cccnc12
[6]
  Potency: inactive

## COc1ccc(OC)c(N2C(=O)C(Cl)=C(N3CCCCC3)C2=O)c1
[6]
  Potency: inactive

## CC(C)c1ccccc1-c1nccc(NCc2ccc(-c3cccnc3)cc2)n1
[6]
  Potency: inactive

## C=C1/C(=C/C=C2\CCC[C@]3(C)[C@@H]([C@H](C)/C=C/[C@H](O)C4CC4)CC[C@@H]23)C[C@@H](O)C[C@@H]1O
[6]
  Potency: inactive

## COc1ccnc(NC(=S)N2CCN(c3ccc(Cl)cc3Cl)CC2)c1
[1]
  Potency: 11.2 µM (active)
[4]
  Potency: 5.65 µM (active)
